HCV inh = inhibitors of hepatitis C virus infection; Potency, µM (titrated, usually from 41.8 µM), without a hit: at the top dose activity change, negative = inhibition, hits mostly inhibitors; Huh7.5.1 HCVcc-Cre infection, luciferase reporter, 44 h; AID 651820; 3.4% of 340,000 active
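Cells (1,000/well) were plated 4 h before compound, then infected with HCVcc-Cre virus (~0.5 moi). After 44 h further culture, infection was read as luciferase luminescence following a 15 min substrate incubation at room temperature.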
Pf growth 96h = P. falciparum growth inhibition at 96 hours. AID 504834. 6.9% of 320,000 active. P. falciparum luciferase reporter growth, 96 h. Potency, µM (titrated, usually from 28.7 µM), for the others: at the highest dose activity change, negative = inhibition, most hits filed as inhibitors
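Delayed-death screen, second-generation endpoint: infected erythrocytes, 2% hematocrit, 0.05% parasitemia final; 96 hours at 37 C, 5% CO2; luciferase detection reagent; luminescence decrease equals reduced growth.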
Pf growth 48h = inhibits P. falciparum growth in the first generation, 48 h; P. falciparum luciferase growth in erythrocytes, 48 h; Potency, µM (highest dose often 28.7 µM), for inactives: at the highest dose activity change, negative = inhibition, hits mostly inhibitors; 5.9% of 310,000 active; AID 504832
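Luciferase-expressing parasites in RBCs, 2% Hct / 0.1% parasitemia final; RPMI 1640 + 0.5% Albumax; 37 C, 5% CO2, one generation; luminescence read-out, lower signal = inhibition.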
AmpC detergent = blocks E. coli AmpC beta-lactamase in detergent assay | P00811 | AmpC hydrolysis of nitrocefin, absorbance 480 nm, 0.01% Triton | Potency, µM (doses to about 114 µM), inactives show at the highest dose activity change, negative = inhibition, actives largely listed as inhibitors | 0.041% of 370,000 active | AID 485294;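 also: 0% = no-compound wells and -100% = no-enzyme wells; nearly all actives have a fitted effect of over 25% in size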
Target sequence (P00811 whole entry, looked up): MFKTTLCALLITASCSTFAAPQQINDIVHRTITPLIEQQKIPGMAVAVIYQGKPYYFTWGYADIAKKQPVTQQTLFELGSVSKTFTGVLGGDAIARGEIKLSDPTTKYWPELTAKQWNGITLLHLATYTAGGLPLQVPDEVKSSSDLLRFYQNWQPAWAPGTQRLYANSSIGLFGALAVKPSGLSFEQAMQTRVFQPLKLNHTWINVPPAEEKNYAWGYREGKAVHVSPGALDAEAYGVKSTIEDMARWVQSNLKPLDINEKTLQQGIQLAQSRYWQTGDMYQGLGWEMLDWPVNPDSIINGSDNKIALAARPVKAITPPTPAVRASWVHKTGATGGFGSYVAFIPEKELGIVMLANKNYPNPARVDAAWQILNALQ
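AmpC (5.3 nM in the dispensed reagent) in 20 mM phosphate pH 7.0 with 0.01% (detergent screen) or 0.0001% Triton X-100 was preincubated with compounds for 15 min at room temperature. Nitrocefin was then added from an 800 uM solution, and hydrolysis was followed at 480 nm.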
AmpC no deterg = AmpC beta-lactamase inhibition without detergent | Potency, µM (top dose mostly 57.1 µM), inactives show at the top dose activity change, negative = inhibition, actives largely listed as inhibitors | AID 485341 | 0.52% of 330,000 active | AmpC nitrocefin hydrolysis, absorbance 480 nm, 0.0001% Triton | P00811;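 also: plate controls were no compound for no effect and no enzyme for full effect; nearly all actives have a fitted effect of over 20% in size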
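AmpC (5.3 nM in the dispensed reagent) in 20 mM phosphate pH 7.0 with 0.01% (detergent screen) or 0.0001% Triton X-100 was preincubated with compounds for 15 min at room temperature. Nitrocefin was then added from an 800 uM solution, and hydrolysis was followed at 480 nm.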
AMA1-RON2 inh = AMA1-RON2 (P. falciparum) interaction inhibition. AlphaScreen AMA1-biotinylated RON2 peptide binding. Potency, µM (doses to about 58.2 µM), for the others: top-dose activity change, negative = inhibition, actives largely listed as inhibitors. 0.2% of 360,000 active;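 also: 0% = vehicle wells and -100% = peptide control; nearly all actives have a fitted effect of over 45% in size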
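AMA1 (3D7) with his tag at 25 nM final met compounds first, then biotinylated RON2 peptide at 25 nM; detection used donor plus acceptor beads, 10 µg/mL apiece, read by AlphaScreen after 30 min at room temperature.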
* = called active by the depositor; [ ] = another dose, or the depositor's remark. Most compounds without a hit are left out; they make up all but 11% or so of the library. Calls follow the shape of the dose curve; as a rule, active = well fitted curve in the direction sought with a large enough effect; inconclusive = small, poorly fitted or top-dose-only effect, or another doubt; inactive = no such curve, though single readings can be large; an effect the other way counts as inactive or inconclusive. Unless noted, % is scaled to controls: 0 for no effect and ±100 for the full control effect; potency is read from the fitted curve at half-maximal effect.

How did Cc1ccc(C)c(SCC(=O)Nc2cccnc2Cl)c1 do in these assays?
HCV inh: -10%; Pf growth 96h: inconclusive; Pf growth 48h: 10µM*; AmpC detergent: -12%; AmpC no deterg: -8%[11.4 µM]; AMA1-RON2 inh: 5%

How did COc1ccc(N(CC(=O)NC2CCCC2)C(=O)c2ccc(N3CCCCC3)nc2)cc1 do in these assays?
HCV inh: -7%; Pf growth 96h: inconclusive; Pf growth 48h: 9.3µM*; AmpC detergent: -6%; AmpC no deterg: 46%; AMA1-RON2 inh: -5%

How did O=C(O)/C=C1\NC(=O)c2ccccc21 do in these assays?
HCV inh: 26%; Pf growth 96h: inconclusive; Pf growth 48h: -6%; AmpC detergent: -9%; AmpC no deterg: -12%; AMA1-RON2 inh: -2%

How did O=C(CSc1ccnc(=O)[nH]1)NCc1ccc(F)cc1 do in these assays?
AmpC detergent: 0%

How did CCn1nnc2cc(C(=O)Nc3ccc(OC)cc3)ccc21 do in these assays?
AmpC detergent: 3%

What do the screens show for `Cc1ccc(C)c2sc(N3CCN(C(=O)c4ccc([N+](=O)[O-])o4)CC3)nc12`?
HCV inh: inconclusive; Pf growth 96h: 0.33µM*; Pf growth 48h: 0.83µM*; AmpC detergent: -13%; AmpC no deterg: 24%; AMA1-RON2 inh: 0%

Results for Cc1ccccc1OCCn1c(C)nc2ccccc21 ?
HCV inh: 5.6µM*; Pf growth 96h: -29%; Pf growth 48h: inconclusive; AmpC detergent: 0%; AmpC no deterg: 57%; AMA1-RON2 inh: -8%

How did CCN1C=C(Cc2ccccc2C)C2=C(C1)C(c1ccccc1C)C(C#N)=C(N)O2 (stereo not drawn) do in these assays?
HCV inh: -22%; Pf growth 96h: 2.9µM*; AmpC detergent: 3%; AmpC no deterg: 18%; AMA1-RON2 inh: -20%

What do the screens show for `CCN(C(=O)CCS(=O)(=O)c1cc2c(cc1C)NC(=O)CO2)c1cccc(C)c1`?
AmpC detergent: -7%

What do the screens show for `C#CCOCCOCCOCCNc1nc(N2CCN(C(=O)Cn3cc(CCCCN)nn3)CC2)nc(N2CCN(C(=O)Cn3cc(CCCCN)nn3)CC2)n1`?
HCV inh: inconclusive; Pf growth 96h: -23%; Pf growth 48h: 2%; AmpC detergent: -6%; AmpC no deterg: 153%; AMA1-RON2 inh: -2%

Results for COc1ccccc1N1CCN(C(=O)c2sc3nc(C)nc(N4CCN(c5ccccn5)CC4)c3c2C)CC1 ?
HCV inh: inconclusive; Pf growth 96h: 33%; Pf growth 48h: inconclusive; AmpC detergent: 5%; AmpC no deterg: 163%; AMA1-RON2 inh: -25%

What do the screens show for `CCOC(=O)C1=C(C)N=c2sc(=Cc3cc(Cl)c(OCC(=O)O)c(OC)c3)c(=O)n2C1c1ccccc1Cl` (stereo not drawn)?
AMA1-RON2 inh: -6%

Results for O=C(COc1ccc(S(=O)(=O)NC2CCCCC2)cc1Cl)NCc1ccc2c(c1)OCO2 ?
HCV inh: inconclusive; Pf growth 48h: -8%; AmpC detergent: -8%; AmpC no deterg: 19%; AMA1-RON2 inh: -8%

Results for CC1=C(C)CC2(SC1)C(=O)N(c1ccccc1)N=C2N (stereo not drawn) ?
HCV inh: 12%; Pf growth 96h: 8%; Pf growth 48h: 40%; AmpC detergent: 7%; AmpC no deterg: -14%; AMA1-RON2 inh: -10%

What do the screens show for `N#CCC(=O)Nc1ccc(C(=O)NCCc2c[nH]c3ccccc23)cc1`?
HCV inh: -28%; Pf growth 96h: 7.4µM*; Pf growth 48h: 13µM*; AmpC detergent: 8%; AmpC no deterg: -48%; AMA1-RON2 inh: 3%

Results for CCc1ccc(C(=O)CN2C(=O)NC3(CCCCCC3)C2=O)cc1 ?
HCV inh: 11µM*; Pf growth 96h: 20%; Pf growth 48h: 36%; AmpC detergent: 0%; AmpC no deterg: -18%; AMA1-RON2 inh: 18%

What do the screens show for `COc1ccc(S(=O)(=O)CC2(O)CCN(C(=O)CC(C)C)CC2)cc1`?
HCV inh: 7%; Pf growth 96h: 8%; Pf growth 48h: 9.3µM*; AmpC detergent: -12%; AmpC no deterg: 6%; AMA1-RON2 inh: -1%

Results for COc1cccc2cc(C(=O)Oc3ccccc3)c(=O)oc12 ?
HCV inh: 7%; Pf growth 96h: 13µM*; Pf growth 48h: 6%; AmpC detergent: -8%; AmpC no deterg: -22%; AMA1-RON2 inh: 4%

Results for Cc1ccc(S(=O)(=O)ON2C(=O)c3ccccc3C2=O)c(C)c1 ?
HCV inh: 9%; Pf growth 96h: -14%; Pf growth 48h: 3%; AmpC detergent: 79µM*; AmpC no deterg: -27%; AMA1-RON2 inh: -14%

How did O=C(NNc1c2ccccc2nc2ccccc12)C(O)c1ccccc1 (stereo not drawn) do in these assays?
HCV inh: inconclusive; Pf growth 96h: 0.41µM*; Pf growth 48h: inconclusive; AmpC detergent: -1%; AmpC no deterg: inconclusive; AMA1-RON2 inh: -4%

Results for COCCNC(=O)c1c(NC(=O)c2cc(=O)c3cc(C)cc(C)c3o2)sc2c1CCCC2 ?
AmpC detergent: 17%

What do the screens show for `Cc1c(Cl)cccc1Nc1nc(N)nc(CN2CCc3ccccc3C2)n1`?
HCV inh: inconclusive; Pf growth 48h: 9.3µM*; AmpC detergent: 2%; AmpC no deterg: 43%; AMA1-RON2 inh: 8%

What do the screens show for `COc1cc(NC(=O)Cn2c(=O)n(CC(=O)NCCc3ccc(OC)c(OC)c3)c(=O)c3sccc32)cc(OC)c1`?
AmpC detergent: 19%

How did CCn1cc(C(=O)N2CCN(c3ccccc3F)CC2)c(=O)c2cc(S(=O)(=O)N(C)C)ccc21 do in these assays?
AmpC detergent: 3%

Results for Cc1ccc(NC(=O)O/N=C/c2ccc(F)cc2)cc1 ?
HCV inh: -5%; Pf growth 96h: 5.9µM*; Pf growth 48h: 40%; AmpC detergent: inconclusive; AmpC no deterg: -25%; AMA1-RON2 inh: -4%

What do the screens show for `CCc1ccccc1N1C(=O)CC(N2CCc3ccccc32)C1=O` (stereo not drawn)?
HCV inh: -1%; Pf growth 96h: inconclusive; Pf growth 48h: 10%; AmpC detergent: -1%; AmpC no deterg: -4%; AMA1-RON2 inh: -14%

What do the screens show for `CCOC(=O)c1c(S(=O)(=O)N2CCCC(C(=O)NCc3cccc(OC)c3)C2)c(C)n(C)c1C` (stereo not drawn)?
AmpC detergent: -5%

Screening results from PubChem.
